In ChEMBL document CHEMBL1961873, “Compounds: GSK PKIS; Assays: Nanosyn kinase panel” (2012):

Assays:
[1] = molecular target: Sphingosine kinase 1 (Homo sapiens) (UniProt Q9NYA1); details: at 1 µM;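 further: mean SPHK1 inhibition value reported from the GSK PKIS kinase panel screen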
[2] = molecular target: T1, Sphingosine kinase 2 (Homo sapiens) (UniProt Q9NRA0); details: at 0.1 µM
T1 sequence (whole entry): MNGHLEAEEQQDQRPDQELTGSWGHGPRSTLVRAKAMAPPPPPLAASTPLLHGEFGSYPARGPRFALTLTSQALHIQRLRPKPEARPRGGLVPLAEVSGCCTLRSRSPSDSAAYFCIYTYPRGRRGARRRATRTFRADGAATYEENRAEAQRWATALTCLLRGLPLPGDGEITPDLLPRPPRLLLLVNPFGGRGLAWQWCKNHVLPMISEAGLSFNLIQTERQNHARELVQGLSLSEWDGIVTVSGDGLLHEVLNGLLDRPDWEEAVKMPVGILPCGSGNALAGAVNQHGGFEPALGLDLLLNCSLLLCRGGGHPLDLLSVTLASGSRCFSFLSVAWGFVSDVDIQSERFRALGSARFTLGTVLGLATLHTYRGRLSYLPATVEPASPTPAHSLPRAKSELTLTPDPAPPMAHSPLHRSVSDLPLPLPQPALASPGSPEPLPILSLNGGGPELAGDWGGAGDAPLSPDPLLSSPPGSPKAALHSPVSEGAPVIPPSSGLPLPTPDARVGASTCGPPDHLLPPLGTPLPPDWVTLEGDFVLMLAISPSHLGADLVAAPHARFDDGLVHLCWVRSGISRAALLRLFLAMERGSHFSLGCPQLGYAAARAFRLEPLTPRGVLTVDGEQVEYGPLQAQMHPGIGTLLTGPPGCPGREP

[3] = molecular target: T1, Sphingosine kinase 2 (Homo sapiens); details: at 1 µM
[4] = molecular target: Casein kinase II subunit alpha (Homo sapiens) (UniProt P68400); details: at 0.1 µM
Sequence of Casein kinase II subunit alpha (Homo sapiens) (P68400 whole entry, looked up): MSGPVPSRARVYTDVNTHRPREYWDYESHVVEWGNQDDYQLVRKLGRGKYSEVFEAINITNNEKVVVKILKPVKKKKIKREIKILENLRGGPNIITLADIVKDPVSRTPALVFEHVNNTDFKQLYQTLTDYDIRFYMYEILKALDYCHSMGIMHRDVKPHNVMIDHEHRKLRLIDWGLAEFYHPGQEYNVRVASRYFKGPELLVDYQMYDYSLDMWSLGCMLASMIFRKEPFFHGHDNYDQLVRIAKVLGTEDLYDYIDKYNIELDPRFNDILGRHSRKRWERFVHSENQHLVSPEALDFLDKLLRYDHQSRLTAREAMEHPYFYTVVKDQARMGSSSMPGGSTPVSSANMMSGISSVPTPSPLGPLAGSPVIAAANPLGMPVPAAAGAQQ

[5] = molecular target: Casein kinase II subunit alpha (Homo sapiens) (UniProt P68400); details: at 1 µM
[6] = molecular target: T2, Inhibitor of nuclear factor kappa-B kinase subunit alpha (Homo sapiens) (UniProt O15111); details: at 0.1 µM
T2 sequence (whole entry): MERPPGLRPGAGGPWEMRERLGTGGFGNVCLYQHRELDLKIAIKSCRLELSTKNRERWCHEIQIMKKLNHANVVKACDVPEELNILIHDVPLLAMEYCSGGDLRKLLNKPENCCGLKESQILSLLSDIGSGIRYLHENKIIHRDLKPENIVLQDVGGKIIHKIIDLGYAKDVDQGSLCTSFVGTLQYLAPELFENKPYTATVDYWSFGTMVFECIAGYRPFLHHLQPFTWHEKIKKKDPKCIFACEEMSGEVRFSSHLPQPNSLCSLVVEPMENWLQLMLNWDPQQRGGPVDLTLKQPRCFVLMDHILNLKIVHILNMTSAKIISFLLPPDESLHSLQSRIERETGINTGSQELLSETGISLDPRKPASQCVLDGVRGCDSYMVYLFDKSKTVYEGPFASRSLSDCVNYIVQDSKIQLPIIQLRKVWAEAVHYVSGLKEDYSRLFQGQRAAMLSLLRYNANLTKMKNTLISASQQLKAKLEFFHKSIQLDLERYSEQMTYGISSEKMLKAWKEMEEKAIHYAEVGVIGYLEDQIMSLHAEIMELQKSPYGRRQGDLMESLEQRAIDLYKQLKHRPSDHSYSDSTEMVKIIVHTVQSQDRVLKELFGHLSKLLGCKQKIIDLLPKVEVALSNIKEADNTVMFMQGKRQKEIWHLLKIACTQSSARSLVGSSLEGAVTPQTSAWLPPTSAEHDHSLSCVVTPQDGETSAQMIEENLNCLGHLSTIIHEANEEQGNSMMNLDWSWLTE

[7] = molecular target: T2, Inhibitor of nuclear factor kappa-B kinase subunit alpha (Homo sapiens); details: at 1 µM
[8] = molecular target: T3, Inhibitor of nuclear factor kappa-B kinase subunit beta (Homo sapiens) (UniProt O14920); details: at 0.1 µM
T3 sequence (whole entry): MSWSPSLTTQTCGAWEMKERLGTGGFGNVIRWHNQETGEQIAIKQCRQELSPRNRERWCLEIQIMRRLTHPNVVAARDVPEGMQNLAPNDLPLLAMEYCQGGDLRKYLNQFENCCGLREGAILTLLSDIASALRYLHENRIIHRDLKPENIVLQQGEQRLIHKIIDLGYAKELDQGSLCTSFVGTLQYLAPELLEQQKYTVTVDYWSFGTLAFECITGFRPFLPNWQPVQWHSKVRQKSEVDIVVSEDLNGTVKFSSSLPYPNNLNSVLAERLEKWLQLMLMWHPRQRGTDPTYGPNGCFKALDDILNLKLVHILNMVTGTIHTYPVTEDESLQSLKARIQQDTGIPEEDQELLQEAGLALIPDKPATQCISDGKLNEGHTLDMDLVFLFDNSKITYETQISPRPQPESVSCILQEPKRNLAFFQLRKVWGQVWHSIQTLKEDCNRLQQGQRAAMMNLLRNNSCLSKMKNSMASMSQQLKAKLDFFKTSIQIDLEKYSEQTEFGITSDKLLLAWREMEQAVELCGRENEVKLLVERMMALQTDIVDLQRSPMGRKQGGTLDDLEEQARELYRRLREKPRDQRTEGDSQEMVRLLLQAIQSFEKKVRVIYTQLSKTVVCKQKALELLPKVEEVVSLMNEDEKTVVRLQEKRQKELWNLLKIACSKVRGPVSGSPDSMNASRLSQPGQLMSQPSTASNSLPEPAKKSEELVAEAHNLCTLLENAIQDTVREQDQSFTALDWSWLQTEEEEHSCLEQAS

[9] = molecular target: T3, Inhibitor of nuclear factor kappa-B kinase subunit beta (Homo sapiens); details: at 1 µM
[10] = molecular target: T4, Inhibitor of nuclear factor kappa-B kinase subunit epsilon (Homo sapiens) (UniProt Q14164); details: at 0.1 µM
T4 sequence (whole entry): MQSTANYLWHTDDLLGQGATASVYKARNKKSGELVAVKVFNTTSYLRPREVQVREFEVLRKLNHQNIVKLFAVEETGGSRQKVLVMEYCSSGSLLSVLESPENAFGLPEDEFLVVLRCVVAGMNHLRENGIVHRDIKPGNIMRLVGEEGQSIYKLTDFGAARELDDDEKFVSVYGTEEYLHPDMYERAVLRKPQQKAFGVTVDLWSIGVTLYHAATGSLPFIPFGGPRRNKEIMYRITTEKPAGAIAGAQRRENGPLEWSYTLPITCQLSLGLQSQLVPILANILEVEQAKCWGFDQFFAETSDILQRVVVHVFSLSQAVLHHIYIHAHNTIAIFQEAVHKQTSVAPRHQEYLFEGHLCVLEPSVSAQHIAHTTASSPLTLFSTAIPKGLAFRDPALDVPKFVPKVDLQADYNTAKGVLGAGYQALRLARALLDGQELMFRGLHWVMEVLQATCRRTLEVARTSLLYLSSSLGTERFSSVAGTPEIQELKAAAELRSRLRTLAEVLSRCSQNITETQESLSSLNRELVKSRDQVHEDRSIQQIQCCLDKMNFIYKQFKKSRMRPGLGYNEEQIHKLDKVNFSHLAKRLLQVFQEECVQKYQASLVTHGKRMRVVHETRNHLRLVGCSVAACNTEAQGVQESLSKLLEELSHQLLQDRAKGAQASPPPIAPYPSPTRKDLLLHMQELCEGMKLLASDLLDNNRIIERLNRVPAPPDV

[11] = molecular target: T4, Inhibitor of nuclear factor kappa-B kinase subunit epsilon (Homo sapiens); details: at 1 µM
[12] = molecular target: T5, Serine/threonine-protein kinase Nek1 (Homo sapiens) (UniProt Q96PY6); details: at 0.1 µM
T5 sequence (whole entry): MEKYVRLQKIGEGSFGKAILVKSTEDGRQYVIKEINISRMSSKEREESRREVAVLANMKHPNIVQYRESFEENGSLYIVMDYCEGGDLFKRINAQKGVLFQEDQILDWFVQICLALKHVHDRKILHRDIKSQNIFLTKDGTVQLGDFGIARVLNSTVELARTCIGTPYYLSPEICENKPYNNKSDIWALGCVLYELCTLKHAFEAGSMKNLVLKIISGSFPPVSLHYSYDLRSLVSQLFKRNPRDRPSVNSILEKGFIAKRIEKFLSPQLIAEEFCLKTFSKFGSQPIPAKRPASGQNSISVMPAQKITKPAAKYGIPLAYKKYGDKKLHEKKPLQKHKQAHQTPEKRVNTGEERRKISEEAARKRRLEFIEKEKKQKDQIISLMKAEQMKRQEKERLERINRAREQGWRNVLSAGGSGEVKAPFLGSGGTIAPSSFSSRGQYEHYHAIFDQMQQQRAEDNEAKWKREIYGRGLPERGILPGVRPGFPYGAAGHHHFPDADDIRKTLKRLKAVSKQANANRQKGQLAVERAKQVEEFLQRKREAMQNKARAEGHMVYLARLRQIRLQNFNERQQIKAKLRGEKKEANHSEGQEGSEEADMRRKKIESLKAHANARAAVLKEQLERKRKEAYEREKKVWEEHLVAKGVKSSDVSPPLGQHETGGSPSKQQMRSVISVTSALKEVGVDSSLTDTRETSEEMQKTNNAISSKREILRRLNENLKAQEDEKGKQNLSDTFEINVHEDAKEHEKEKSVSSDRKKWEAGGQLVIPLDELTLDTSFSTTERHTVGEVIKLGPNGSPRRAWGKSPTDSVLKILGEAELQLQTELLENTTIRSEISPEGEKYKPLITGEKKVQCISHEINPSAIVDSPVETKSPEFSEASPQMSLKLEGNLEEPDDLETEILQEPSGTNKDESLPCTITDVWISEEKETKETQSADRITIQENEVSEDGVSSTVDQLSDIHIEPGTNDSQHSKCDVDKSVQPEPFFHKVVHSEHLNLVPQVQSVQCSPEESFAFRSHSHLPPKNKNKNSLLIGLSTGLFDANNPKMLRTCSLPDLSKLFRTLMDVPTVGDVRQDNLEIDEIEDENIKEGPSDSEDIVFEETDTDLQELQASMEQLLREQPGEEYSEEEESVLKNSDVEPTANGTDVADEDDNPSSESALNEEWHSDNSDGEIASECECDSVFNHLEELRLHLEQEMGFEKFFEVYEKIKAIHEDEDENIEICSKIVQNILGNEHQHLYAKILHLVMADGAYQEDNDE

[13] = molecular target: T5, Serine/threonine-protein kinase Nek1 (Homo sapiens); details: at 1 µM
[14] = molecular target: T6, Serine/threonine-protein kinase Nek2 (Homo sapiens) (UniProt P51955); details: at 0.1 µM
T6 sequence (whole entry): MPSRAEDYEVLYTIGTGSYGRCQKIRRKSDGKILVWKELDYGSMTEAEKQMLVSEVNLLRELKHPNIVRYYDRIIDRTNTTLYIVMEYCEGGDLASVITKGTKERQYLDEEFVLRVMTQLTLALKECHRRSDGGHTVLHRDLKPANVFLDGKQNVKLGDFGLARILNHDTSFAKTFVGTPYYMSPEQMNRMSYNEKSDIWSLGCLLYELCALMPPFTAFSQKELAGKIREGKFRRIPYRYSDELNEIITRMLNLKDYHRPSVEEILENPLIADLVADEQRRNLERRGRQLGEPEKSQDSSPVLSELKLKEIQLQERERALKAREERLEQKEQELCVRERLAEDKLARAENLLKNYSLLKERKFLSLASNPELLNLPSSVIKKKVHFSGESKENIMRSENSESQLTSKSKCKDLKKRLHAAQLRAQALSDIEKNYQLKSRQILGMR

[15] = molecular target: T6, Serine/threonine-protein kinase Nek2 (Homo sapiens); details: at 1 µM
[16] = molecular target: Serine/threonine-protein kinase Nek6 (Homo sapiens) (UniProt Q9HC98); details: at 0.1 µM
Sequence of Serine/threonine-protein kinase Nek6 (Homo sapiens) (Q9HC98 whole entry): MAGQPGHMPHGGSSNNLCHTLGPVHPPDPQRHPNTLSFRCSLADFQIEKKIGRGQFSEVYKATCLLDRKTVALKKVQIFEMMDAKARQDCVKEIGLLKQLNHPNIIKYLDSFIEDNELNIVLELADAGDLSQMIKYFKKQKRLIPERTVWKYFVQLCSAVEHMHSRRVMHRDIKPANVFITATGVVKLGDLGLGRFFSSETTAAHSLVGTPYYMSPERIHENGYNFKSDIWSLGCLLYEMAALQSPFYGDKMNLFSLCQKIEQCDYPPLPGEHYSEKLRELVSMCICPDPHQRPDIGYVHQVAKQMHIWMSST

[17] = molecular target: Serine/threonine-protein kinase Nek6 (Homo sapiens) (UniProt Q9HC98); details: at 1 µM
[18] = molecular target: Serine/threonine-protein kinase Nek7 (Homo sapiens) (UniProt Q8TDX7); details: at 0.1 µM
Sequence of Serine/threonine-protein kinase Nek7 (Homo sapiens) (Q8TDX7 whole entry, looked up): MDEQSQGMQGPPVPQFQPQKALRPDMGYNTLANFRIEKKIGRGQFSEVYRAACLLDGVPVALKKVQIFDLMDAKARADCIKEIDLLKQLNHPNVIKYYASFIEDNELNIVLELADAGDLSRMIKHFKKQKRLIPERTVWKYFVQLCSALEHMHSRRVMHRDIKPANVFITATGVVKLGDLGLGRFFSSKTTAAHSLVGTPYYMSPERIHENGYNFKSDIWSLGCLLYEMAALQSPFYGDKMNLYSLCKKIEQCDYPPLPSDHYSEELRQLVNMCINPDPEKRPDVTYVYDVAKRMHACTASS

[19] = molecular target: Serine/threonine-protein kinase Nek7 (Homo sapiens) (UniProt Q8TDX7); details: at 1 µM
[20] = molecular target: T7, Serine/threonine-protein kinase Nek9 (Homo sapiens) (UniProt Q8TD19); details: at 0.1 µM;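 further: reported value is the mean percent inhibition of NEK9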
T7 sequence (whole entry): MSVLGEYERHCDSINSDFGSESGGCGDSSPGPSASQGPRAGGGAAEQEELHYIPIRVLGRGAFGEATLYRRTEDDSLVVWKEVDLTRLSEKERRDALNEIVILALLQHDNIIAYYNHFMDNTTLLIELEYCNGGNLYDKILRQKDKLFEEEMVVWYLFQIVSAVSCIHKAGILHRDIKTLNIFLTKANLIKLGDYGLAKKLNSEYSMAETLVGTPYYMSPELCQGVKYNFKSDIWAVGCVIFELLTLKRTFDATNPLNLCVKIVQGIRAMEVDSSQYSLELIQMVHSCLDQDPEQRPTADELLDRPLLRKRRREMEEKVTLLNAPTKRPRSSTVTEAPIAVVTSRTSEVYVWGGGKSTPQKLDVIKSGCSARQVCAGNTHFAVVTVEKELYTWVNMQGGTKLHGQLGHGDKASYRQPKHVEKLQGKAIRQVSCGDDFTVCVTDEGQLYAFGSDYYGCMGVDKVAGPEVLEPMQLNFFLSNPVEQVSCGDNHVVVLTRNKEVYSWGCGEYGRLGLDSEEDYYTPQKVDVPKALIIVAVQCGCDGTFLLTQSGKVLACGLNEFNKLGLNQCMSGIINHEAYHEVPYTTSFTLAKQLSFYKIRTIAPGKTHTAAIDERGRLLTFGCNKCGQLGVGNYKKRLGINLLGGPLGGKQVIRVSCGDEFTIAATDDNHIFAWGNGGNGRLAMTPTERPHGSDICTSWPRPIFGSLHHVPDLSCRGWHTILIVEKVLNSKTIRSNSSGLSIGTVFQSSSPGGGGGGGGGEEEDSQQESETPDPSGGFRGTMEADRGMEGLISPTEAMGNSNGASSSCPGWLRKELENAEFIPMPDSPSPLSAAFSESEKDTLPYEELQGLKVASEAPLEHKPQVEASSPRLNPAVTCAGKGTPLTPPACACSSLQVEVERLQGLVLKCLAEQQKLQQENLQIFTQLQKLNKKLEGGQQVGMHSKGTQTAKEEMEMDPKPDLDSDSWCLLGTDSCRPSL

Sequence of Sphingosine kinase 1 (Homo sapiens) (Q9NYA1 whole entry): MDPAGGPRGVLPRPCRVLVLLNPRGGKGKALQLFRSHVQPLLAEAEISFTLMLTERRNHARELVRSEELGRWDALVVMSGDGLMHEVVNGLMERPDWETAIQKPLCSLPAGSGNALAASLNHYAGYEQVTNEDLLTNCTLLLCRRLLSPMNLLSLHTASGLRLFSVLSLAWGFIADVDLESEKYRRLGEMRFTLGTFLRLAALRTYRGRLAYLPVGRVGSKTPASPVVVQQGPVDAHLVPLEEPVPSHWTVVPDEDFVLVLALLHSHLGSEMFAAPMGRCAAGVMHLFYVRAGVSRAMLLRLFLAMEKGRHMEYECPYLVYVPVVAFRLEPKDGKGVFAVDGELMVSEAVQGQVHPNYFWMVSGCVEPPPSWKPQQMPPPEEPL

Row | Structure (SMILES) | inhibition [1] [%] | inhibition [2] [%] | inhibition [3] [%] | inhibition [4] [%] | inhibition [5] [%] | inhibition [6] [%] | inhibition [7] [%] | inhibition [8] [%] | inhibition [9] [%] | inhibition [10] [%] | inhibition [11] [%] | inhibition [12] [%] | inhibition [13] [%] | inhibition [14] [%] | inhibition [15] [%] | inhibition [16] [%] | inhibition [17] [%] | inhibition [18] [%] | inhibition [19] [%] | inhibition [20] [%]
1 | O=C1Nc2ccc(I)cc2C1=Cc1cc(Br)c(O)c(Br)c1 | 0.73 | -0.66 | 3.26 | 4.28 | 17.9 | 1.76 | 3.02 | 1.64 | 3.61 | 10.2 | 3.78 | 2.45 | 3.61 | 4.91 | 3.15 | 1.35 | 3.89 | 4.66 | 10.6 | 9.81
2 | NCc1ccc(-n2c(-c3nonc3N)nc3cnccc32)cc1 | -0.9 | 0.05 | -0.74 | 9.32 | 9.93 | 7.27 | 7.43 | 8.87 | 7.17 | 5.51 | 11.4 | 3.18 | 3.48 | 6.17 | 7.8 | 3.51 | 3.42 | 7.27 | 7.6 | 2.32
